Each sequence was assayed against L1TD1 (assay: pooled miR-30 sensor sort-seq; sequence = guide strand). Conditions: shRNA.
Also: reference of the scale not given here.

Row | Sequence | sensor-assay potency score (higher = more potent)
1 | TTTGATCTTCTAGACTGTCTAT | -0.16
2 | ATTTGCTGAAACTCTGTCCTAC | 0.491
3 | TATTTCTCCAGCTCTATGCTTT | -0.459
4 | TTAAATCTAATACCGGAGCTAT | -1.12
5 | TACTTCTCAAGTTTTCTTCTGT | 0.707
6 | TTGAATTTCCATTAAGACCTTA | 0.102
7 | TTCTTTGACAAATTCATCCTCT | 0.858
8 | TTGATCTTCTAGACTGTCTATT | -0.179
9 | TTGGATGTTAGTTCTTCTGTGT | 0.173
10 | TCTTTCTTCAAGTATGTCCATT | -0.922

The sequences below were run against LAMA2 in the same assay as above. Conditions: shRNA.

Row | Sequence | sensor-assay potency score (higher = more potent)
11 | TAAATGTCAACTGTCCTCCTAC | 0.301
12 | TTTGTGAGCAAACATCATCAAG | -1.56
13 | TATCCAAGAAGTCTTCTCGGGT | -0.905
14 | TTACATAATAGGCCTGTCCAGT | -0.57
15 | TACATCTTTAGCTGTGTCGTTG | -0.19
16 | TTGAGTTTATCTATTAGCCGGT | 0.45
17 | TTTGAGTTTATCTATTAGCCGG | -0.671
18 | TTACATATCAGACAGGAGCCAG | -0.545
19 | TTTATTGTAATTCTTCTTCAGG | -0.611
20 | TTGATTGCAGATTCGACACTGC | 0.517
21 | TAGTTTATTGTAATTCTTCTTC | -0.313
22 | TTAAGTAACAATACATTAGTAT | -0.0119

These sequences were tested against LAMB3 in the same assay as above. Conditions: shRNA.

Row | Sequence | sensor-assay potency score (higher = more potent)
23 | TCTTGAAGCTGGAATCTCCTGT | 0.664
24 | TAGGCTGTGCTCAGCATCCGGA | -0.616
25 | TTTTTTGACTTTGAGTTGCTGG | 0.33
26 | TTTGCATCTAGGATCCGGGAGG | -1.03
27 | TATTTTTTCAAACTGCTCCCTC | 0.433
28 | TCTTCTGCAGAACAGTAGCTGA | -1.16
29 | TCTGACATCTTCCTCCATCTGG | -0.297
30 | TAGGTCACAGCGCTCTCCCTGC | -0.878
31 | TTACTAGCTACACACCAGGGGT | -0.82
32 | TTCTGCAGAACAGTAGCTGAGT | -0.497
33 | TTATTCTCTCAAATCCCTCTTG | -0.105
34 | TTTGACTTTGAGTTGCTGGAAT | -0.395

What follows are sequences tested against LAMB4 in the same assay as above. Conditions: shRNA.

Row | Sequence | sensor-assay potency score (higher = more potent)
35 | TTTGACTGTAGAGTCTTGGGTA | 0.734
36 | TATTGTATCTTTCAGATCTTGA | 0.0271
37 | TTAGCTGTTTAACTTTTCCTAA | -0.989
38 | TTTGTCTTCTAACAGAGTCATG | -1.42
39 | TATTTTGACAAGTTCATCGGTT | 0.404
40 | TTCAACACAGTTGTGAAGCTGA | 0.732
